# Sampled rows, rich in hits. Any-hit rate of the full collection: about 2.2%.
# ADAM10 inh: inhibitors of human ADAM10 | inhibition, % at 7 µM | recombinant ADAM10, EDANS/DABCYL FRET peptide cleavage, 3 h | 0.62% of 370,000 active;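 active = inhibition above a per-campaign cutoff equal to the mean of compounds falling between control-based bounds plus 3 SD, cut at about 20% in these data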
# NPR1 activator: GC-A (human) enzyme activation; activation, % at 10 µM; P16066; 0.14% of 370,000 active; HEK293 GC-A cells, cGMP TR-FRET, EC30 ANP; 0% at EC30 ANP, 100% saturating ANP; in the data active = activation above about 40%
# ADAM17 inh: inhibitors of human ADAM17. recombinant ADAM17, EDANS/DABCYL FRET peptide cleavage. 0.83% of 370,000 active. P78536. inhibition, % at 6.95 µM;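 active = inhibition above the mean of compounds lying between control limits plus 3 SD, set per campaign, cut at about 8.5% in these data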
# Target sequence (P78536 215-824 limits assumed): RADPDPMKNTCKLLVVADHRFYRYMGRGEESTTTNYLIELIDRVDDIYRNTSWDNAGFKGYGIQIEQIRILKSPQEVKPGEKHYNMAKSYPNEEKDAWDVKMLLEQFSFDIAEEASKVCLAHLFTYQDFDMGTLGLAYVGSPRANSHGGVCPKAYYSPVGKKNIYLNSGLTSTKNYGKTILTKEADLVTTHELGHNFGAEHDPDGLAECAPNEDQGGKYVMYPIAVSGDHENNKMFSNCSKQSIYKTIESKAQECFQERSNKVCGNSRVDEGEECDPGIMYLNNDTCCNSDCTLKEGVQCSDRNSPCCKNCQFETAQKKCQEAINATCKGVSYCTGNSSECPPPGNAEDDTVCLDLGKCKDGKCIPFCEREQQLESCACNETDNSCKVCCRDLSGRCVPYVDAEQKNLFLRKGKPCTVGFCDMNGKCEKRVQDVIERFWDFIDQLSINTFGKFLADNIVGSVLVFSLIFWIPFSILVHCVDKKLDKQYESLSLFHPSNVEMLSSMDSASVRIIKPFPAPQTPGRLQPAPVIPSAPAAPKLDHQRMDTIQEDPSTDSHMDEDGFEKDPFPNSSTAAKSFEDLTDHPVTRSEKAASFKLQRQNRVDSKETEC
# proKLK7 act: activators of human kallikrein-7 zymogen; P49862; purified proKLK7, EDANS-DABCYL substrate fluorescence; 100% is mature enzyme control, 0% vehicle; AID 652039; 0.9% of 370,000 active; activation, % at 7 µM;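 active = activation above the mean of all tested compounds plus 3 SD, computed per campaign excluding outliers beyond control limits, cut at about 13% in these data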
# NPR2 activator: GC-B (human) receptor activation; P20594; HEK293-GC-B cells, CNP EC30, cGMP TR-FRET; 0% at EC30 CNP, 100% saturating CNP; activation, % at 10 µM; 0.11% of 370,000 active; AID 1920062;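 active = activation at 10 µM reaching about 35% in either raw or pattern-adjusted values, limit read from the data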
# ADAM10 counter: counter-screen for ADAM17 exosite inhibitors: inhibitors of human ADAM10 | shares compounds with ADAM17 inh | recombinant ADAM10, EDANS/DABCYL FRET peptide cleavage, 3 h | inhibition, % at 6.95 µM | 47% of 2,900 active;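 active = mean inhibition over the triplicate runs exceeds the activity threshold set in the earlier primary screen, cut at about 20% in these data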
# ADAM17 confirm: human ADAM17 inhibition, confirmation. recombinant ADAM17, EDANS/DABCYL QFRET peptide cleavage. shares compounds with ADAM17 inh. 65% of 2,900 active. inhibition, % at 6.95 µM;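 active = mean inhibition across replicates above the hit cutoff set in the primary screen, cut at about 8.5% in these data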
# A number is an active result; . = inactive; / = not tested or not shown.
SMILES,ADAM10 inh,NPR1 activator,ADAM17 inh,proKLK7 act,NPR2 activator,ADAM10 counter,ADAM17 confirm
CCn1nc(C)c(/C=N/NC(=S)Nc2ccc(Cl)cc2Cl)c1C,.,.,8.7,.,.,.,.
CC(C)CN1C(=O)N2CCc3ccccc3C2CS1(=O)=O (stereo not given),.,.,.,.,.,/,/
N#Cc1cc(F)cc(OCCCN2CCC(C(O)(c3ccccc3)c3ccccc3)CC2)c1,.,.,.,.,.,/,/
C=CCN1[C@@H](C)COc2cccc(N3CCSCC3)c2S1(=O)=O,.,.,.,.,.,/,/
COC(=O)C1CN(Cc2ccc(OC)cc2)CCS(=O)(=O)N1Cc1cn(Cc2ccc(C)cc2)nn1 (stereo not given),.,.,.,.,.,/,/
O=C(c1cccc(Oc2ccccc2)c1)N1CCC(Oc2cccnc2)CC1,.,.,.,.,.,/,/
CC1C(=O)N(Cc2cn(CCC3OCCO3)nn2)CCS(=O)(=O)N1Cc1ccc(-c2ccc(Cl)cc2)cc1 (stereo not given),.,49,8.6,.,.,.,.
CC1(c2nnc(Cc3ccccc3)o2)CC(c2ccc(C#N)cc2)=NO1 (stereo not given),.,.,9.0,.,.,.,.
COC(=O)[C@]12C[C@H](CC(=O)N3CCSCC3)C(=O)N(Cc3ccc(Cl)cc3Cl)C1=C[C@H](C(C)(C)C)O[C@@H]2C,.,.,.,.,.,/,/
CC(=O)c1cccc(-c2ccnc3c2CC(C(=O)Nc2cccc(Oc4ccccc4)c2)O3)c1 (stereo not given),.,.,9.4,.,.,25,9.9
COc1ccccc1CCn1cnc(-c2ccc(F)cc2F)c1CC(C)C,.,.,10,.,.,29,14
Oc1ccc(C[C@@H](CN2CCCC2CN2C(=S)NC[C@@H]2Cc2ccccc2)N2C[C@H](Cc3ccccc3)N(CC3CCCCC3)C2=S)cc1 (stereo not given in full),.,.,.,.,.,/,/
S=C(Nc1cccc(Cl)c1)OCCN1CCCC12CCC(c1ccccc1)CC2 (stereo not given),.,.,.,/,.,/,/
O=C(c1ccccc1F)N1CCN(S(=O)(=O)c2ccc(S(=O)(=O)N3CCCCC3)cc2)CC1,.,.,8.8,.,.,.,.
Cc1cccc(NC(=O)c2nc[nH]c2C(=O)N[C@@H](Cc2ccccc2)C(=O)OC(C)(C)C)c1,.,.,.,.,.,/,/
CC(C)N(c1ccccc1)c1ccc(NC(=O)COC(=O)CCN2C(=O)c3cccc([N+](=O)[O-])c3C2=O)cc1,.,.,8.7,.,.,25,15
COC(=O)[C@H](CC(C)C)N(CCc1cn(Cc2ccccc2)nn1)S(=O)(=O)c1ccccc1Br,.,.,8.7,.,.,.,12
Nc1nonc1-c1nc2ccccc2n1CC(=O)N1CCCCC1,.,.,9.9,.,.,.,.
Cc1ccc(NS(=O)(=O)c2ccc(NC(=O)CSc3ccc(Cl)cc3)cc2)c(C)c1,.,.,9.0,.,.,27.8,10.9
Clc1ccc(Cl)c(-c2nc(-c3ccncc3)no2)c1,.,.,.,.,.,/,/
COc1ccc(CNC(=O)C/C(C)=N/NC(=O)Cc2ccc(OC)c(OC)c2)cc1,.,.,9.9,.,.,.,.
Cc1cccc(Nc2nc(N)c([N+](=O)[O-])c(NCc3ccccc3)n2)c1,.,.,9.2,.,.,.,.
COc1ccc2c(c1)CN1C(=O)N(Cc3ccc(F)cc3)S(=O)(=O)CC21 (stereo not given),.,.,.,.,.,/,/
O=S1(=O)c2ccc(Br)cc2OC[C@@H](Cc2ccccc2)N1Cc1cn(CCC2OCCO2)nn1,.,.,.,.,.,/,/
CC(C)(C)c1ccc(-c2nnc(SCC3CCCCO3)n2-c2ccc(Cl)cc2)cc1 (stereo not given),.,.,.,.,.,/,/
SMILES,ADAM10 inh,NPR1 activator,ADAM17 inh,proKLK7 act,NPR2 activator,ADAM10 counter,ADAM17 confirm
COc1ccc(C)cc1NC(=O)CSc1nnc(COc2ccc(Cl)cc2)n1Cc1ccco1,.,.,10.7,.,.,31.8,17.8
O=C(CSc1nnc(SCc2cccc3ccccc23)s1)Nc1ccc(C(=O)O)cc1,.,.,.,.,.,/,/
Cc1cc(N2CCCC2=O)cc(C)c1S(=O)(=O)NCCOc1ccc(C(C)(C)C)cc1,.,.,11,.,.,.,.
CN1C(=O)Cc2cc(S(=O)(=O)N3CCN(c4cccc(Cl)c4)CC3)ccc21,.,.,.,.,.,/,/
Cc1cc2c(c(=O)o1)[C@@]1(C(=O)N(C)c3ccc([N+](=O)[O-])cc31)C1=C(CCCC1=O)O2,.,.,8.7,.,.,.,.
CCCCn1nnnc1C(c1cc2ccccc2o1)N1CCN(c2cc(C)nc3ccccc23)CC1 (stereo not given),.,.,8.8,.,.,.,.
Cc1cc(SCC(=O)N/N=C/c2ccc(O)c(O)c2)nc2ccccc12,.,.,.,.,.,/,/
O=C(CN1C(=O)c2ccccc2S1(=O)=O)Nc1ccc(S(=O)(=O)N2CCCCC2)cc1,.,.,.,.,.,/,/
COc1ccc(Br)cc1/C=C/C(=O)Nc1c(C)cccc1C,.,.,9.8,.,.,.,.
COc1cc(C(=O)NC(=S)NNC(=O)c2cnccn2)cc(OC)c1OC,.,.,11.5,.,.,.,.
O=C(CSc1nnc(-c2ccccc2)n1-c1ccccc1)NN=C/C=C\c1ccccc1[N+](=O)[O-],.,.,8.8,.,.,30.5,16.0
COc1ccc(OC)c(C2C(C(N)=O)=C(C)Nc3nc(-c4cccc(Cl)c4)nn32)c1 (stereo not given),.,.,9.3,.,.,.,.
CN(CCOC(=O)c1cccs1)C1CN(Cc2cn(Cc3ccccc3Cl)nn2)S(=O)(=O)C1 (stereo not given),.,.,.,.,.,/,/
CC(=O)N1CCN(C(=O)CCn2nnc3ccccc32)CC1,.,.,.,.,.,/,/
O=C(COC(=O)c1cccc(NS(=O)(=O)/C=C/c2ccccc2)c1)Nc1ccccc1OC(F)F,.,.,9.9,.,.,.,15
O=C(c1cc(COc2c(F)cccc2F)on1)N1CCC(c2ccccc2Cl)C1 (stereo not given),.,.,9.5,.,.,.,11
CC(=O)c1cccc(-c2ccnc3c2CC(C(=O)Nc2cccc(C(F)(F)F)c2)O3)c1 (stereo not given),.,.,8.9,.,.,.,.
CC(=O)NN1C(=O)c2ccccc2NC1c1cccc([N+](=O)[O-])c1 (stereo not given),.,.,.,.,.,/,/

# Screening data as filed in PubChem.
